High-throughput results (PubChem BioAssay)
Shiga toxin inh – A qHTS for Small Molecule Inhibitors of Shiga Toxin. 290,000 compounds, 9.2% hits. inhibition, % at 38.7 µM. Vero cells, Shiga toxin protein synthesis inhibition reporter; in the data active means inhibition mostly above about 28%, no sharp cut-off; inactive means mostly below about 43%
CHX counter – Cycloheximide Counterscreen for Small Molecule Inhibitors of Shiga Toxin; cell reporter, cycloheximide protein synthesis inhibition counterscreen; max response, %; 300,000 compounds, 12% hits; AID 2314, 2010; in the data active means max response mostly above about 13%, no sharp cut-off; inactive means mostly below about 14%; further: read at 38.3 µM for the half of the compounds with a filed dose
Sm TGR block – qHTS Assay for the Inhibitors of Schistosoma Mansoni Peroxiredoxins; Schistosoma mansoni thioredoxin glutathione reductase (TGR), Q962Y6; purified TGR, DTNB reduction, TNB absorbance 405 nm; Potency, µM (top dose mostly 114 µM), actives largely listed as inhibitors; 360,000 compounds, 3% hits; AID 485364, 2010; further: nearly all actives have a fitted effect of over 60% in size
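TGR 20 nM + NADPH 100 uM (dispensed conc.), cpd preinc 15 min RT; start with NADPH (500 uM addition) then DTNB (15 mM addition). Kinetic TNB absorbance, 405 nm filter. Four-parameter Hill fit across titration.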
NS1 inh – qHTS Assay for Inhibitors of Influenza NS1 Protein Function; Potency, µM (doses to about 46.1 µM); 270,000 compounds, 0.4% hits; AID 2326, 2010; calls by dose curve; further: actives are rising curves; nearly all actives have a fitted effect of over 50% in size
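A cell-based growth assay was used: compounds that relieve NS1-induced slow growth of budding yeast raise OD600. Assay medium was yeast nitrogen base with ammonium sulphate and -URA supplement, pH 6.0, with 2% galactose.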
Pf growth 48h – Primary qHTS for delayed death inhibitors of the malarial parasite plastid, 48 hour incubation; P. falciparum luciferase growth in erythrocytes, 48 h; Potency, µM (doses to about 28.7 µM), actives largely listed as inhibitors; 310,000 compounds, 5.9% hits; AID 504832, 2011
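Cell-based growth assay: transgenic P. falciparum expressing firefly luciferase, cultured in red cells within RPMI 1640 containing 0.5% w/v Albumax, 24 mM bicarbonate and gentamycin. A drop in luciferase activity indicates inhibition.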
Pf growth 96h – Primary qHTS for delayed death inhibitors of the malarial parasite plastid, 96 hour incubation; 320,000 compounds, 6.9% hits; Potency, µM (titrated, usually from 28.7 µM), most hits filed as inhibitors; P. falciparum luciferase reporter growth, 96 h
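Infected RBCs, 2% Hct / 0.05% parasitemia final; luciferase-reporter P. falciparum; cpd 96 h, 37 C, 5% CO2; luciferase detection reagent; luminescence.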
Flu NS1 inh – Assay for Inhibitors of Influenza NS1 Protein Function: Hit Validation | activity change, negative = inhibition, % at 32.9 µM | 1,400 tested, under 10 active | shares compounds with NS1 inh | influenza NS1 function cell assay, 15-point titration; calls by dose curve
Flu PR8 replic – Assay for Inhibitors of Influenza NS1 Protein Function: Influenza virus replication assay in MDCK cells infected with virus A/PR/8/34 | shares compounds with NS1 inh | MDCK infected influenza A/PR/8/34, virus titer TCID50; stronger effect = lower value | virus titer (log TCID50), log10 TCID50 at 5 µM | 95 compounds, 30% hits | AID 504647, 2011; call rule not given here
A number is an active result; - = inactive; ? = inconclusive; . = no result given. An excerpt weighted towards active compounds, which were near 21% of everything screened. Unless noted, the call rests on the fitted dose curve; in most records, active means well fitted curve in the direction sought with a large enough effect; inconclusive means small, poorly fitted or top-dose-only effect, or another doubt; inactive means no such curve, though single readings can be large; an effect the other way counts as inactive or inconclusive.

SMILES	Shiga toxin inh	CHX counter	Sm TGR block	NS1 inh	Pf growth 48h	Pf growth 96h	Flu NS1 inh	others
COc1ccc(-c2cnc3c(c2)CCC3(C#N)C#N)cc1	-	-	-	-	-	-	.
O=C(CCSCc1ccc(Cl)cc1)NCc1ccco1	-	-	-	.	-	-	.
O=C(Nc1ccccc1Oc1ccccc1)c1ccc(Br)o1	-	-	-	?	-	-	?
O=C(OCn1nnc2ccccc2c1=O)c1ccc2ccccc2n1	-	-	-	15.8µM	-	-	-
CN(C)c1ccccc1C(=O)c1ccccc1N(C)C	86	28	-	8.9µM	-	.	-
Cc1csc(SCC(=O)Nc2nncs2)n1	-	-	-	?	-	-	-
COc1ccc(C(=O)NCc2nnc(SCC(=O)Nc3ccc4c(c3)OCO4)o2)cc1	-	-	-	.	-	-	.
O=C1C2CCCN2C(c2ccc(F)cc2)N1c1ccc(Cl)cc1 (centres undefined)	-	-	-	4µM	.	-	-
CCCNC(=O)COC(=O)/C(C#N)=C/c1cc(C)n(CCC)c1C	-	-	-	.	-	?	.
COc1ccc(-n2nc3ccc(NC(=O)c4cc5ccccc5o4)cc3n2)cc1Cl	.	.	-	.	.	.	.
Cc1cc(C)cc(N(C(=O)CNS(=O)(=O)c2ccccc2)C(C(=O)NCc2ccccc2)c2ccc(C)o2)c1 (centres undefined)	-	-	-	10µM	?	-	-
COc1ccc(-n2cnnc2SCC(=O)c2ccc(S(=O)(=O)N3CCOCC3)cc2)cc1	-	-	-	1.8µM	?	.	-
Cc1ccc(S(=O)(=O)N2CC(=NO)C2)cc1	-	-	-	6.3µM	-	13µM	-
O=C(O)CC(CC(=O)Nc1ccc(-n2ccc(C(F)(F)F)n2)cc1)c1ccccc1 (centres undefined)	-	-	-	?	?	-	-
COc1ccc(N(CC(=O)NCCSC2CCCCC2)S(=O)(=O)c2ccccc2)c(OC)c1	-	-	-	4µM	?	-	-
Cc1cc2cc(CNC(=S)Nc3ccc(OC(F)(F)F)cc3)ccc2[nH]1	-	-	-	?	-	-	-
O=C(CCC1CCCN(c2ncccn2)C1)N1CCN(c2ccccn2)CC1 (centres undefined)	-	-	-	-	-	-	.
Cc1ccc(Cn2c(SCC(=O)N3CC(=O)Nc4ccccc43)nc3ccccc3c2=O)cc1	-	-	-	12.6µM	?	13.1µM	-
Cc1ccc(S(=O)(=O)Nc2nc3n(n2)C(c2ccc(Cl)cc2)C=C(c2ccccc2)N3)cc1 (centres undefined)	.	.	-	.	.	.	.
Cc1ccc(CN2CCN(Cc3ccc(Oc4ncccn4)cc3)CC2CCO)cc1 (centres undefined)	-	-	-	-	-	?	.
Cc1ccc(SCC(=O)Nc2ccc3c(c2)C(=O)N(C)C3=O)cc1	-	-	-	2.5µM	-	-	-
CC(C)CC(C(=O)O)N1C(=O)C2C3CC(C2C1=O)C1C(c2ccccc2)c2sc(=O)[nH]c2SC31 (centres undefined)	-	-	-	?	-	-	-
Cc1cccc(C(=O)OC(C)C(=O)NCC2CCCCC2)c1O (centres undefined)	.	.	-	.	?	-	.
Cc1nc2ccc(-c3nc4ccccc4[nH]3)cc2[nH]1	60	35	.	?	-	-	-
Cc1ccccc1C(=O)NNC(=O)C12CC3CC(CC(C3)C1)C2	-	-	.	-	-	?	.
O=C(/C=C/c1ccc(Cl)cc1Cl)NC(=S)Nc1ccc(CN2CCOCC2)cc1	-	-	-	?	-	-	-
O=C(C[n+]1cc2ccccc2c2ccccc21)c1ccccc1	-	-	-	?	-	.	-
COc1ccccc1Nc1nn2c(=O)c3ccc(C(=O)N4CCC(C)CC4)cc3nc2s1	-	-	-	?	?	-	?
